Experimental data from PubChem BioAssay (EPA / NIEHS).
The source made the active and inactive calls. The calls were made as follows: active = hit-call score of the fitted dose curve at least 0.9, where 1 is the maximum; inactive = score below 0.9.

What was measured:
[1] = biological target: Nuclear respiratory factor 1 (Homo sapiens) (UniProt Q16656); test: ATG_NRF1_CIS: Attagene CIS-FACTORIAL HepG2 Assay for human Nuclear Respiratory Factor 1 (NRF1) Orphan Gene (AID 2282987); conditions: HepG2 NRF1 cis-element reporter, Attagene multiplex; actives raise or lower the signal
Method in brief: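 HepG2 cells transiently transfected with multiple cis-regulated reporter units, exposed 24 h. Reporter mRNAs measured by RT-PCR, fluorescent labelling, HpaI digestion and capillary electrophoresis; bidirectional fitting against DMSO.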

[2] = ATG_NFI_CIS: Attagene CIS-FACTORIAL HepG2 Assay for human Nuclear Factor I (NFI) (AID 2282989); conditions: HepG2 cis-regulatory reporter, NFI response element transcription; actives raise or lower the signal
Method in brief: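 Cells: human liver HepG2, transiently transfected with promoter-regulated reporter transcription units. Exposure 24 h. Detection: fluorescent RT-PCR products separated by capillary electrophoresis, normalised to DMSO negative control.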

[3] = biological target: Myc proto-oncogene protein (Homo sapiens) (UniProt P01106); test: ATG_Myc_CIS: Attagene CIS-FACTORIAL HepG2 Assay for human Myelocytomatosis (Myc) Proto-Oncogene Transcription Factor (AID 2282990); conditions: HepG2, Attagene cis-reporter transcription factor activity; actives raise or lower the signal
Method in brief: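 HepG2 cells transiently transfected with multiple cis-promoter-driven reporter transcription units, so endogenous TF activity is read. After 24 h compound exposure, reporter mRNA was quantified by RT-PCR, 6-FAM labelling, HpaI digestion and capillary electrophoresis; bidirectional fit versus DMSO.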

[4] = ATG_NRF2_ARE_CIS: Attagene CIS-FACTORIAL HepG2 Assay for human Nuclear Factor Erythroid 2 Related Factor 2 (NFR2) response to Antioxidant Response Elements (ARE) (AID 2282992); conditions: HepG2 Attagene ARE/NRF2 reporter, transcription factor activity; actives raise or lower the signal;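 as to AC50: reporter mRNA level measured by RT-PCR and capillary electrophoresis fluorescence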
Method in brief: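 Transient MRTU transfection of HepG2; 24 h compound exposure; TriZol RNA, RT with oligo(dT), PCR, 6-FAM primer extension, HpaI cut, CE. Bidirectional fit vs DMSO.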

[5] = ATG_Oct_MLP_CIS: Attagene CIS-FACTORIAL HepG2 Assay for human Octamer-Binding Transcription Factor (Oct) (AID 2282993); conditions: HepG2 Attagene cis-factorial Oct reporter, mRNA; actives raise or lower the signal
Method in brief: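 HepG2, transient MRTU transfection, cis promoter elements; 24 h dosing; RT-PCR/CE fluorescence read-out of reporter mRNA; fit both directions vs DMSO.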

[6] = biological target: Cellular tumor antigen p53 (Homo sapiens) (UniProt P04637); test: ATG_p53_CIS: Attagene CIS-FACTORIAL HepG2 Assay for human p53 Transcription Factor (AID 2282994); conditions: HepG2 p53 cis-element reporter, Attagene mRNA; actives raise or lower the signal
Method in brief: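 HepG2, transient MRTU transfection (cis promoter elements, endogenous TFs); 24 h dosing; RNA isolation, RT-PCR, 6-FAM primer extension, HpaI digest, CE fluorescence; bidirectional fit vs DMSO.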

[7] = BSK_3C_TissueFactor: BioMAP Diversity Plus: 3C Assay for Tissue Factor Biomarker Activity (AID 2282997); conditions: BioMAP 3C HUVEC, tissue factor biomarker readout; actives raise or lower the signal
Method in brief: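 Endothelial monolayers (human umbilical vein, primary) are dosed, incubated 24 h, and assayed for Tissue Factor by ELISA; DMSO serves as negative control for bidirectional fitting.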

[8] = BSK_3C_uPAR: BioMAP Diversity Plus: 3C Assay for Urokinase-type plasminogen activator receptor (uPAR) Biomarker Activity (AID 2282998); conditions: BioMAP 3C HUVEC, uPAR biomarker ELISA; actives raise or lower the signal
Method in brief: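 A multiplexed primary-cell system built on human umbilical vein endothelium was used, with chemical present for 24 h before reading. Cell-surface uPAR was detected by ELISA; signal change in either direction counted against DMSO.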

[9] = BSK_3C_VCAM1: BioMAP Diversity Plus: 3C Assay for Vascular cell adhesion molecule 1 (VCAM1) Biomarker Activity (AID 2282999); conditions: BioMAP 3C HUVEC, VCAM1 ELISA, cytokine-stimulated; actives raise or lower the signal
Method in brief: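 Human umbilical vein endothelial cells were dosed with compound for 24 h, after which cell-surface VCAM-1 was quantified by ELISA. Bidirectional curve fitting used DMSO as negative control and activity baseline.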

Measured: AC50

Sequence of Myc proto-oncogene protein (Homo sapiens) (P01106 whole entry, looked up): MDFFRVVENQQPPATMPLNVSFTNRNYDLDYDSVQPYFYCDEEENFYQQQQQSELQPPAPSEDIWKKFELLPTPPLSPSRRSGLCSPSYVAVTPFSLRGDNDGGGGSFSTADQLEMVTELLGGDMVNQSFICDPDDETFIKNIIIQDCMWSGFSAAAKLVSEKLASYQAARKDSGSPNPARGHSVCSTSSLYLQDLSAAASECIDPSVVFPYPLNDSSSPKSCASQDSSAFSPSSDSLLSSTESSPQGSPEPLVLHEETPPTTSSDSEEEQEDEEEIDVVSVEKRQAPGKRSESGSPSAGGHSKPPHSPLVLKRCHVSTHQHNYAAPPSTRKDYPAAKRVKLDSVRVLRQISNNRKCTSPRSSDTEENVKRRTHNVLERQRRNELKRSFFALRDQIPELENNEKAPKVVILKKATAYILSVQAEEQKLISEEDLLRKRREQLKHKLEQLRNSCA
Sequence of Cellular tumor antigen p53 (Homo sapiens) (P04637 whole entry, looked up): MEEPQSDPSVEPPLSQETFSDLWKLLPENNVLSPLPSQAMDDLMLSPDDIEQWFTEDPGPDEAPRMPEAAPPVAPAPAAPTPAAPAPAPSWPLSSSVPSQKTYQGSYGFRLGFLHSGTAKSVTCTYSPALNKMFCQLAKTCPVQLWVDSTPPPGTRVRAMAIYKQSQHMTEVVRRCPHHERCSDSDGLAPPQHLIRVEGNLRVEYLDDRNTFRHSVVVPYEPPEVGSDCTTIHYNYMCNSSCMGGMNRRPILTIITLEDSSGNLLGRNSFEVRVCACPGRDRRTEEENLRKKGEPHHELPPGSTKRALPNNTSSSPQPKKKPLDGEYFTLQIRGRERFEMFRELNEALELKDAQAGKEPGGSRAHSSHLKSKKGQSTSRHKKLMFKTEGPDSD
Sequence of Nuclear respiratory factor 1 (Homo sapiens) (Q16656 whole entry, looked up): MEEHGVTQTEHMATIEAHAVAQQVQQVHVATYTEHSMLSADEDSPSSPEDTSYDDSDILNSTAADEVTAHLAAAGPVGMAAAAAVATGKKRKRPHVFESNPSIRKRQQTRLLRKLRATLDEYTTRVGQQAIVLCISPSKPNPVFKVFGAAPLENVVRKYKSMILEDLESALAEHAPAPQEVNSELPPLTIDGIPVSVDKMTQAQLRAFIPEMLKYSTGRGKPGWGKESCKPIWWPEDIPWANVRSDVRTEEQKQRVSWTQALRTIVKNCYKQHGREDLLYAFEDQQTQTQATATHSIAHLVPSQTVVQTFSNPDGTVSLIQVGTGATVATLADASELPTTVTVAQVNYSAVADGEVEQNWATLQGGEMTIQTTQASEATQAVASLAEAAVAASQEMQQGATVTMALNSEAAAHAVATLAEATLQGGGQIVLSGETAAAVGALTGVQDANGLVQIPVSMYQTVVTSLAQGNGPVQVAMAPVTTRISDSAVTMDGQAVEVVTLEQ

Cc1cccc(C)c1O
inactive: [1] | [2] | [3] | [4] | [5] | [6] | [7] | [8] | [9]

COc1cc(-c2nc(NC(=O)c3cc4cc(C)cc(C)c4n3CC(=O)O)sc2CCC2CCCCC2)c(OC)cc1Cl
inactive: [1] | [3] | [6]
active: [2] 27 µM | [4] 3.45 µM | [5] 5.48 µM | [7] 2.98 µM | [8] 2.92 µM | [9] 4.86 µM

CCCCCCCCCCCCCCCCCC(=O)O
inactive: [1] | [2] | [3] | [4] | [5] | [6] | [7] | [8] | [9]

CCCCCCCCCCCC(=O)OC
inactive: [1] | [2] | [3] | [4] | [5] | [6] | [7] | [8] | [9]

O=C(O)CCCCC(=O)O
inactive: [1] | [2] | [3] | [4] | [5] | [6] | [7] | [8] | [9]

Oc1ccc2c(c1)OC[C@@H](N1CCC(O)(c3ccc(F)cc3)CC1)[C@H]2O
active: [4] 23.4 µM | [5] 27.1 µM
inactive: [1] | [2] | [3] | [6] | [7] | [8] | [9]

C[C@]12C=CC(=O)C=C1CC[C@@H]1[C@@H]2C(=O)C[C@@]2(C)[C@H]1CC[C@]2(O)C(=O)CO
inactive: [1] | [2] | [3] | [4] | [5] | [6] | [7] | [8] | [9]

C=CCc1ccc(O)c(OC)c1
inactive: [1] | [2] | [3] | [5] | [6] | [7] | [8] | [9]
active: [4] 27 µM

CC=Cc1ccc(O)c(OC)c1
inactive: [1] | [2] | [3] | [5] | [6] | [7] | [8] | [9]
active: [4] 16.2 µM

Cc1nc(-c2ccc3c(c2)CCN(CCC2CCC(NC(=O)/C=C/c4ccc(F)cc4)CC2)CC3)no1 (configuration not stated)
active: [9] 12.8 µM
inactive: [1] | [2] | [3] | [4] | [5] | [6] | [7] | [8]

NCCO
inactive: [1] | [2] | [3] | [4] | [5] | [6] | [7] | [8] | [9]

COc1cc(S(=O)(=O)O)c(C)cc1N=Nc1c(O)ccc2cc(S(=O)(=O)O)ccc12
inactive: [1] | [2] | [3] | [4] | [5] | [6] | [7] | [8] | [9]

CCCCCCCC=O
inactive: [1] | [2] | [3] | [4] | [5] | [6] | [7] | [8] | [9]

O=C(N[C@@H](Cc1ccccc1)[C@@H](O)C(=O)N1C[C@@H](O)[C@@H](O)C1)c1cc2cc(Cl)ccc2[nH]1
active: [4] 91.9 µM
inactive: [1] | [2] | [3] | [5] | [6] | [7] | [8] | [9]

O=c1[nH]cc(F)c(=O)[nH]1
active: [6] 11.5 µM
inactive: [1] | [2] | [3] | [4] | [5] | [7] | [8] | [9]

FC(F)(F)C(F)(F)C(F)(F)C(F)(F)C(F)(F)C(F)(F)CCI
inactive: [1] | [2] | [3] | [4] | [5] | [6] | [7] | [8] | [9]

COc1cc(C=O)ccc1O
inactive: [1] | [2] | [3] | [4] | [5] | [7] | [8] | [9]

Cc1cccc([N+](=O)[O-])c1C
inactive: [1] | [2] | [3] | [4] | [5] | [6] | [7] | [8] | [9]

CCOC(=O)CCC(=O)OCC
inactive: [1] | [2] | [3] | [4] | [5] | [7] | [8] | [9]

NC(=O)Cn1c(=O)cc(CCN2CCN(c3nccc4sccc34)CC2)c2ccc(F)cc21
inactive: [1] | [2] | [3] | [5] | [7] | [8] | [9]
active: [4] 54.3 µM

CCCCCCOCCO
inactive: [1] | [2] | [3] | [4] | [5] | [6] | [7] | [8] | [9]

COCCOCCOC
inactive: [1] | [2] | [3] | [4] | [5] | [7] | [8] | [9]

CCCCc1ccc2c(n1)[C@@H](c1ccc(OC)cc1C[C@H](C)C(=O)O)[C@H](C(=O)O)[C@H]2c1ccc2c(c1)OCO2
inactive: [1] | [2] | [3] | [4] | [5] | [7] | [8] | [9]

CC(=O)OCCOCCOCCOC(C)=O
inactive: [1] | [2] | [3] | [4] | [5] | [7] | [8] | [9]

CCCCC(CC)COC(=O)CC(C(=O)OCC(CC)CCCC)S(=O)(=O)O (configuration not stated)
inactive: [1] | [2] | [3] | [5]
active: [4] 11.1 µM | [7] 31.8 µM | [8] 31.1 µM | [9] 38.9 µM

Nc1ccc2c(c1)C(=O)c1ccccc1C2=O
inactive: [1] | [2] | [3] | [5] | [7] | [9]
active: [4] 3.98 µM | [8] 6.96 µM

NS(=O)(=O)c1cc2c(cc1Cl)NCNS2(=O)=O
inactive: [1] | [2] | [3] | [4] | [5] | [7] | [8] | [9]

Cc1cc(NC(=O)C(=O)O)cc(C)c1Oc1ccc(O)c2c1CCC2
inactive: [1] | [2] | [3] | [4] | [5] | [7] | [8] | [9]

CCCCCCCCCCO
active: [4] 158 µM | [5] 173 µM
inactive: [1] | [2] | [3] | [7] | [8] | [9]

CCCc1cc(=O)[nH]c(=S)[nH]1
inactive: [1] | [2] | [3] | [4] | [5] | [7] | [8] | [9]

Cc1c(C(=O)O)c(O)cc2c1C(=O)c1c(O)c([C@@H]3O[C@H](CO)[C@@H](O)[C@H](O)[C@H]3O)c(O)c(O)c1C2=O
inactive: [1] | [2] | [3] | [4] | [5] | [7] | [8] | [9]

COc1ccc(C)cc1N
inactive: [1] | [2] | [3] | [4] | [5] | [7] | [8] | [9]

CN1CCCC1=O
inactive: [1] | [2] | [3] | [4] | [5] | [7] | [8] | [9]

Cc1cc(=O)[nH]c(=S)[nH]1
inactive: [1] | [2] | [3] | [4] | [5] | [7] | [8] | [9]

Oc1ccc2ccccc2c1N=Nc1ccccc1
inactive: [1] | [2] | [3] | [5] | [8] | [9]
active: [4] 1.42 µM | [7] 6 µM

CCOc1ccc2c(c1)C(C)=CC(C)(C)N2
inactive: [3] | [7] | [8] | [9]
active: [1] 133 µM | [2] 166 µM | [4] 27.1 µM | [5] 142 µM

C[Si]1(C)O[Si](C)(C)O[Si](C)(C)O[Si](C)(C)O1
inactive: [1] | [2] | [3] | [4] | [5] | [7] | [8] | [9]

O=c1c(O)c(-c2ccc(O)c(O)c2)oc2cc(O)cc(O)c12
active: [4] 27 µM | [7] 15.6 µM | [8] 13.7 µM | [9] 32 µM
inactive: [1] | [2] | [3] | [5]

COCCOC[C@H](CC1(C(=O)NC2CCC(C(=O)O)CC2)CCCC1)C(=O)Oc1ccc2c(c1)CCC2 (some centres not stated)
inactive: [1] | [2] | [3] | [4] | [5] | [7] | [8] | [9]

O=C(O)Cc1ccccc1Nc1c(Cl)cccc1Cl
inactive: [1] | [2] | [3] | [4] | [5] | [7] | [8] | [9]

CCCCCCCCCCCCCCCC
inactive: [1] | [2] | [3] | [4] | [5] | [7] | [8] | [9]

CCCCCCC(=O)OCC
inactive: [1] | [2] | [3] | [4] | [5] | [7] | [8] | [9]

OC[C@@H](O)[C@@H](O)[C@H](O)[C@H](O)CO
inactive: [1] | [2] | [3] | [4] | [5] | [7] | [8] | [9]

CCCCN(CCCC)CCCC
inactive: [1] | [2] | [3] | [4] | [5] | [7] | [8] | [9]

CC(=O)Oc1ccccc1C(=O)O
inactive: [1] | [2] | [3] | [7] | [8] | [9]
active: [4] 68 µM | [5] 177 µM

CC(=O)C(C)=CC1C(C)=CCCC1(C)C (configuration not stated)
inactive: [1] | [2] | [3] | [4] | [5] | [6] | [7] | [8] | [9]
